Assay [1] has as its system Wnt5a (protein binding on small-molecule microarray). Kind of assay: Wnt5a binders on small-molecule microarray, primary screen, biophysical, 635/667 nm fluorescence (AID 1142).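 Further: fluorescence read at 667 nm with signal to noise per printed feature.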 Particulars: 635 nm fluorescence, higher = more signal.
Assay [2] can be described thus: cell viability in Huh7 cells, primary screen, cytotoxicity control for HCV replication inhibitor project, CellTiter-Glo luminescence, basal, 48 h (AID 1143).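 Further: Huh7 hepatoma cells carrying a hepatitis C replication reporter with no stimulus; test concentration not given here.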 To be noted: Huh7 HCV replicon, higher = more signal, called active from +8 up or from −8 down. On the technique in general: ATP-based viability assays read luminescence as a measure of living cells.
Assay [3] in a line: P. aeruginosa biofilm formation inhibitors, primary screen, PAO1 strain, BacTiter-Glo luminescence, LB-PBS (AID 1144). Particulars: 12 h, higher = more signal.
Assay [4] is described as follows: CREB reporter modulators without forskolin, primary screen, cell-based, PC12, CRE-LacZ reporter, unstimulated (AID 1145). To be noted: no forskolin, luminescence, 4.5 h, higher = more signal, called active from +8 up or from −8 down.
Assay [5] can be described thus: CREB reporter modulators under forskolin, primary screen, cell-based, PC12, CRE-LacZ reporter, forskolin-stimulated (AID 1146).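 Further: PC12 cells with 6xCRE LacZ reporter stimulated by forskolin 10 µM; beta-galactosidase reporter signal reflecting CREB driven transcription.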 To be noted: luminescence, 4.5 h, higher = more signal, called active from +8 up or from −8 down.
Assay [6] deals with Streptavidin (Streptomyces avidinii) (UniProt P22629). Kind of assay: streptavidin binders on small-molecule microarray, primary screen, artefact control for SMM compound annotation, biophysical, 635/667 nm fluorescence (AID 1147).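 Further: signal reflects streptavidin binding to arrayed compounds as a control protein.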 Particulars: streptavidin binding, higher = more signal.
Streptavidin (Streptomyces avidinii), sequence (P22629 whole entry, looked up): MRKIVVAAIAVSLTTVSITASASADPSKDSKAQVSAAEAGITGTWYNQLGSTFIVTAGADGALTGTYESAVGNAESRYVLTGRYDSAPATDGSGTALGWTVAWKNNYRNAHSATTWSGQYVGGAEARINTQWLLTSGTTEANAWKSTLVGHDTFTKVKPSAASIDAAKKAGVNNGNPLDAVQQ
A short description of assay [7]: small-molecule binders of probe aInhba, primary screen, biochemical, small-molecule microarray, 635/667 nm fluorescence (AID 1148).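 Further: score merges 667nm spot fluorescence with signal-to-noise for antibody binding to printed compounds.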 Particulars: higher = more signal.
Assay [8] addresses Torsin-1A (Homo sapiens) (UniProt O14656). Kind of assay: torsin A binders from cell lysate, primary screen, small-molecule microarray, wild-type, 635/667 nm (AID 1149). Particulars: COS7 hTOR1A-WT lysate, 635 nm fluorescence, higher = more signal.
The target is the same in assay [9]. Kind of assay: small-molecule binders of mutant TOR1A in lysate, primary screen, cell lysate, small-molecule microarray, COS7 lysate, 635/667 nm fluorescence (AID 1150).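 Further: score pools 667 nm emission and signal to noise measuring lysate protein binding.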 To be noted: COS7 hTOR1A mutant lysate, 635 nm fluorescence, higher = more signal.
Assay [10] has as its system Sonic hedgehog protein (Shh). Nature of the assay: small-molecule binders of Shh protein, primary screen, biochemical, small-molecule microarray, 635/667 nm fluorescence (AID 1151).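 Further: Shh protein binding to compounds spotted on small-molecule microarray slides; score combines spot fluorescence intensity with signal-to-noise across triplicate slides.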 To be noted: small-molecule microarray binding, 635 nm fluorescence; higher = more signal.
The nature of assay [11]: E. coli DRC41 culture turbidity changes, primary screen, E. coli filamentation inducer project, strain DRC41, OD650, 48 h (AID 1152).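 Further: E. coli MC1000 strain DRC41 lacking acrAB efflux pump and sulA.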 Particulars: E. coli DRC41 (acrAB sulA), higher = more signal, called active from +8 up or from −8 down.
Assay [12] in a line: small-molecule binders of probe aLefty1, primary screen, biochemical, small-molecule microarray, 635/667 nm fluorescence (AID 1153).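 Further: score merges spot fluorescence with signal-to-noise ratio from the scanned slide images.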 To be noted: higher = more signal.
The nature of assay [13]: PSAC antagonists in infected red cells, primary screen, cell-based, P. falciparum Indochina, OD700, 1 h (AID 1154). To be noted: P. falciparum Indochina infected RBC osmotic lysis, higher = more signal, called active from +8 up or from −8 down.
Assay [14] in a line: PSAC antagonists in infected red cells, primary screen, cell-based, P. falciparum Indochina, OD700, 2 h (AID 1155).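 Further: lysis reports solute entry through the parasite surface anion channel PSAC; channel blockers reduce lysis of infected cells.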 To be noted: P. falciparum Indochina infected erythrocytes, osmotic lysis OD700; higher = more signal, called active from +8 up or from −8 down.
A short description of assay [15]: osmotic lysis modulators in infected erythrocytes, primary screen, PSAC antagonist project, cell-based, P. falciparum Indochina, OD700, 3 h (AID 1156). To be noted: higher = more signal, called active from +8 up or from −8 down.
The nature of assay [16]: PSAC antagonists in infected red cells, primary screen, cell-based, P. falciparum Indochina, OD700, 18 h (AID 1157). To be noted: P. falciparum Indochina infected erythrocytes, osmotic lysis OD700, 18 h; higher = more signal, called active from +8 up or from −8 down.
Assay [17] can be described thus: modulators of S6 phosphorylation in cells, primary screen, cell-based, A549, cytoblot, luminescence, serum-stimulated (AID 1158).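 Further: serum-stimulated A549 lung adenocarcinoma cells; signal is phosphorylated S6 detected by cytoblot immunostaining with HRP secondary.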 To be noted: A549 phospho-S6 cytoblot, 5 h, higher = more signal.
In assay [18] the target is NADPH oxidase 2 (Homo sapiens) (UniProt P04839). Nature of the assay: NOX2-dependent H2O2 signal modulators, primary screen, NOX inhibitor project, cell-based, HEK293-NOX2, PMA-stimulated, Amplex Red fluorescence (AID 1159). Further: test concentration not given here. To be noted: 45 min, higher = more signal, called active from +8 up or from −8 down.
NADPH oxidase 2 (Homo sapiens), sequence (P04839 whole entry, looked up): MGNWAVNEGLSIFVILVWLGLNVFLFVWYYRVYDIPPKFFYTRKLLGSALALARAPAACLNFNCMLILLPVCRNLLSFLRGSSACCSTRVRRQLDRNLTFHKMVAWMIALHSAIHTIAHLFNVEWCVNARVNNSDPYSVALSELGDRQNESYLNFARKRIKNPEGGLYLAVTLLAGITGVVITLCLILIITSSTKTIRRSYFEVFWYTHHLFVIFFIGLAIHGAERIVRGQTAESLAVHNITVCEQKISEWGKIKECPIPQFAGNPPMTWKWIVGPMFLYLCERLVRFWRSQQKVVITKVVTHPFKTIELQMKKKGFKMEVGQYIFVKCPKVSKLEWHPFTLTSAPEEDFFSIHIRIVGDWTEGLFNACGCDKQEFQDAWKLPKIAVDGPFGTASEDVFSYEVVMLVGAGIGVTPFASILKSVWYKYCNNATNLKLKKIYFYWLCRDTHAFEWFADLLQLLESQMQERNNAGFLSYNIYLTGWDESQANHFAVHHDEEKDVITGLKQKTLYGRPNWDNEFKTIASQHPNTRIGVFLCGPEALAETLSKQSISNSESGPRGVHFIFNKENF
The target of assay [19] is NADPH oxidase 4 (Homo sapiens) (UniProt Q9NPH5). Nature of the assay: NOX4-dependent H2O2 signal modulators, primary screen, NOX inhibitor project, cell-based, HEK293-NOX4, tetracycline-induced, Amplex Red fluorescence (AID 1160). To be noted: 45 min, higher = more signal, called active from +8 up or from −8 down.
NADPH oxidase 4 (Homo sapiens), sequence (Q9NPH5 whole entry, looked up): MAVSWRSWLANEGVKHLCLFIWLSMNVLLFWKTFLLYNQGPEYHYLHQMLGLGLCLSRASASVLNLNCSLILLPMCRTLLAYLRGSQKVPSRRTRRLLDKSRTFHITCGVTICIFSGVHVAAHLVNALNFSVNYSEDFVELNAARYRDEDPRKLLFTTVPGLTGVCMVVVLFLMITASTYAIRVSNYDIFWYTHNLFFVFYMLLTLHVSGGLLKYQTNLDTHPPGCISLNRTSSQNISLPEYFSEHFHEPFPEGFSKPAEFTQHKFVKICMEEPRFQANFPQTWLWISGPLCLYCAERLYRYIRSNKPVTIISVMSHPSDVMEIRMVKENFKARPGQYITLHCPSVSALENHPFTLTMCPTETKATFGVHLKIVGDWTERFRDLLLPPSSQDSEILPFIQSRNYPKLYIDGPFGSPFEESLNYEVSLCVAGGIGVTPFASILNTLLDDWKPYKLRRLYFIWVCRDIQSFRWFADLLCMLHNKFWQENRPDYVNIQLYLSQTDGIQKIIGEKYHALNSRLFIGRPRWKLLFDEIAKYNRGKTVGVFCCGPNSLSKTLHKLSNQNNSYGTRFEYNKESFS
For assay [20], the target named is NADPH oxidase 5 (Homo sapiens) (UniProt Q96PH1). Nature of the assay: NOX5-dependent H2O2 signal modulators, primary screen, NOX inhibitor project, cell-based, HEK293-NOX5, Amplex Red fluorescence (AID 1161). Particulars: HEK293-NOX5, ionomycin, 45 min, higher = more signal.
NADPH oxidase 5 (Homo sapiens), sequence (Q96PH1 whole entry, looked up): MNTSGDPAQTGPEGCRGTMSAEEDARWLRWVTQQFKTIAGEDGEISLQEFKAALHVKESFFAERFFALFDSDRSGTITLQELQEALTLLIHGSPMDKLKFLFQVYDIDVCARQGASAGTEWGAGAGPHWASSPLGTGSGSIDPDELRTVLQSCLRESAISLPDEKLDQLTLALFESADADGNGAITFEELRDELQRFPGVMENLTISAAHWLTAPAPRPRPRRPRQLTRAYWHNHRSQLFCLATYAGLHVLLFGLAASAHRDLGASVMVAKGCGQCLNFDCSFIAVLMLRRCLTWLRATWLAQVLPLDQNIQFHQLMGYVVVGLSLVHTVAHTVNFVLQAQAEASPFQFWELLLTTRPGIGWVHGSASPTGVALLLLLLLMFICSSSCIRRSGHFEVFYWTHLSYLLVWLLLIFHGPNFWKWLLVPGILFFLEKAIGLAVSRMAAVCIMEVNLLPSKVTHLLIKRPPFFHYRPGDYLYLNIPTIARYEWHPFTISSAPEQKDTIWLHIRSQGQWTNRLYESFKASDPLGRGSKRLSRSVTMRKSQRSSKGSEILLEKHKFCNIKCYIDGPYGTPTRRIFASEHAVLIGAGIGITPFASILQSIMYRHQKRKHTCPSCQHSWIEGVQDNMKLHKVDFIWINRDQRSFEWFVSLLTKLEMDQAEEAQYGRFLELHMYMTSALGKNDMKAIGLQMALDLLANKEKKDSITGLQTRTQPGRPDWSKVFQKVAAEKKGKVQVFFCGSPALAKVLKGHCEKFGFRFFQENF

Molecules are shown by their SMILES. Calls of active or inactive are those of the source. Unless noted, how the calls were made is not given here.

Consider eight compounds from PubChem BioAssay.

Torsin-1A (Homo sapiens), sequence (O14656 whole entry, looked up): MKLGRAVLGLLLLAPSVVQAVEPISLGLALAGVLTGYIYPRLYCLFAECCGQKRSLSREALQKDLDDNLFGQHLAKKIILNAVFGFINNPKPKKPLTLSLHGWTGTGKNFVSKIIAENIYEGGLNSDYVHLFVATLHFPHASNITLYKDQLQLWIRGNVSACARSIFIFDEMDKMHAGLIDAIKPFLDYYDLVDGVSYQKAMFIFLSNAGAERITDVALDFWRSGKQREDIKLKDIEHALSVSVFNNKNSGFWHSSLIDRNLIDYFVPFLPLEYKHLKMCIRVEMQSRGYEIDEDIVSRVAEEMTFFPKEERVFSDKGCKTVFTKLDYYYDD

Consider `Cc1ccccc1C(O)C1C=CC2C(=O)NC(=O)C2N1Nc1ccc(Cl)cc1Cl` (stereo not given), for which the composite z-score was -0.0864 in assay [1]; 0.878 in assay [6]; 0.319 in assay [7]; -0.192 with Torsin-1A (Homo sapiens) [8]; 0.244 with Torsin-1A (Homo sapiens) [9]; -0.232 in assay [10]. In assay [12], the composite z-score was 0.219. Moreover, the z-score was -0.702 (inactive) in [2]; -0.274 (inactive) in assay [3]; 1.01 (inactive) in assay [4]; -0.569 (inactive) in [5]; -1.87 (inactive) in assay [11]; 1.81 (inactive) in [13]. Moreover, the z-score in assay [14] was 1.35 (inactive); in assay [15], -1.11 (inactive); in [16], 0.975 (inactive); in [17], -0.649; in [18], -0.254 (inactive); in [19], -4.79 (inactive). Further, the z-score in [20] was -2.02.

As to `C[C@]1(C(=O)NCCN2CCOCC2)c2ccccc2C(=O)N(Cc2cc(F)cc(C(F)(F)F)c2)[C@H]1c1ccc(CO)cc1`, the composite z-score in assay [1] was -0.187; in [6], 0.0519; in assay [7], 0.027; with Torsin-1A (Homo sapiens) [8], 1.82; with Torsin-1A (Homo sapiens) [9], 1.84; in assay [10], 1.86. The compound also had a composite z-score in [12] of 0.0892. In addition, the z-score was -1.39 (inactive) in [2]; -1.32 (inactive) in assay [3]; -0.385 (inactive) in assay [4]; -0.909 (inactive) in assay [5]; 1.28 (inactive) in assay [11]; 5.73 (inactive) in assay [13]. Further, the z-score in assay [14] was 0.651 (inactive); in assay [15] it was 1.24 (inactive); in assay [16], 0.28 (inactive); in assay [17], 0.523; in assay [18] it was 0.51 (inactive); in assay [19], 0.798 (inactive). In addition, the z-score in assay [20] was -0.291.

As to `CC(=O)N1CC(C(O)C2C=CC3C(=O)NC(=O)C3N2Nc2ccc(Cl)cc2Cl)c2ccccc21` (stereo not given), the composite z-score in assay [1] was -0.0061; in [6], 0.543; in assay [7] it was 0.16; with Torsin-1A (Homo sapiens) [8], -0.291; with Torsin-1A (Homo sapiens) [9], 0.545; in [10] it was -0.123. In assay [12], this compound came in with a composite z-score of 0.176. For the same compound, the z-score is -0.0847 (inactive) in [2]; -0.651 (inactive) in [3]; 1.21 (inactive) in assay [4]; -0.584 (inactive) in [5]; -1.14 (inactive) in assay [11]; 3.47 (inactive) in assay [13]. For the same compound, the z-score in [14] is 1.36 (inactive); in assay [15], -0.0499 (inactive); in assay [16] it was 1.17 (inactive); in assay [17] it was -0.746; in assay [18], -0.849 (inactive); in assay [19], -4.86 (inactive). The compound also gave a z-score in assay [20] of -2.57.

In the case of `O=C1N[C@@H](Cc2ccccc2)C(=O)N2[C@@H]1C[C@@H](C(=O)O)[C@H]2c1ccc(O)cc1`, the composite z-score turned out to be 0.391 in [1]; 0.0885 in assay [6]; 0.25 in [7]; 0.574 in the assay with Torsin-1A (Homo sapiens) [8]; 0.533 with Torsin-1A (Homo sapiens) [9]; 2.02 in assay [10]. In assay [12], this compound yielded a composite z-score of 0.47. Moreover, the z-score in [2] was -0.477 (inactive); in [3], 0.106 (inactive); in assay [4] it was 0.692 (inactive); in assay [5], -0.789 (inactive); in [11] it was 1.13 (inactive); in [13] it was 6.71 (inactive). Besides, the z-score in assay [14] was 1.04 (inactive); in [15], -2.73 (inactive); in assay [16] it was 0.595 (inactive); in assay [17] it was -0.0505; in assay [18], -6.08 (inactive); in assay [19], -4.88 (inactive). In [20], this compound showed a z-score of -2.63.

With `C=CC[C@H](OC(=O)Nc1ccc(SC)cc1)c1ccc(OCCO)cc1`, the composite z-score in assay [1] is -0.348; in assay [6], -0.707; in assay [7], -0.112; with Torsin-1A (Homo sapiens) [8] it was 0.25; with Torsin-1A (Homo sapiens) [9], 0.154; in assay [10], 1.68. For the same compound, in [12], the composite z-score was -0.0987. Besides, the z-score was -2.69 (inactive) in assay [2]; -0.982 (inactive) in assay [3]; 8.61 (active) in [4]; 0.938 (inactive) in assay [5]; -0.393 (inactive) in assay [11]; 31 (active) in assay [13]. Also, the z-score in assay [14] was 17.3 (active); in [15], 3.54 (inactive); in assay [16], 1.58 (inactive); in assay [17], -0.161; in [18], -1.96 (inactive); in [19] it was -0.438 (inactive). In addition, the z-score in assay [20] was -1.34.

Take `C=C(COC)C(=O)CC[C@@H](OC(=O)c1cccnc1)c1ccccc1OCCO`: the composite z-score in assay [1] was 0.125; in assay [6], -0.126; in [7] it was 0.0355; with Torsin-1A (Homo sapiens) [8] it was 0.882; with Torsin-1A (Homo sapiens) [9] it was 1.14; in [10], 0.786. In assay [12], the composite z-score was -0.106. Moreover, the z-score in assay [2] is -3.79 (inactive); in [3], 0.291 (inactive); in assay [4], 19.7 (active); in assay [5], 16.4 (active); in [11], 0.0001 (inactive); in [13] it was 21.2 (active). The z-score is 2.88 (inactive) in assay [14]; 0.793 (inactive) in assay [15]; 0.65 (inactive) in [16]; -0.347 in assay [17]; -2.12 (inactive) in assay [18]; -0.369 (inactive) in assay [19]. In addition, the z-score in assay [20] is -1.4.

On to `C=C(CCCC)C(=O)CC[C@H](OC(C)=O)c1ccc(OCCO)cc1`, for which the composite z-score was -0.624 in assay [1]; 0.519 in assay [6]; -0.308 in [7]; -0.822 with Torsin-1A (Homo sapiens) [8]; -0.514 in the assay with Torsin-1A (Homo sapiens) [9]; -0.0938 in assay [10]. Also, the composite z-score in [12] is -0.316. Also, the z-score in assay [2] was -7.16 (inactive); in assay [3] it was -1.17 (inactive); in [4], 5.09 (inactive); in assay [5] it was -0.361 (inactive); in assay [11], 2.2 (inactive); in [13], 11.3 (active). The z-score in [14] was 0.316 (inactive); in assay [15], 1.61 (inactive); in assay [16] it was -0.623 (inactive); in [17], 2; in assay [18], -3.16 (inactive); in assay [19], -1.5 (inactive). In assay [20], this compound gave a z-score of -3.11.

As to `CC(=O)n1cc(C(O)C2C=CC3C(=O)N(c4ccccc4)C(=O)C3N2Nc2ccc(C(C)C)cc2)c2ccccc21` (stereo not given), the composite z-score in [1] is 0.076; in assay [6], 1.88; in assay [7], 0.161; in the assay with Torsin-1A (Homo sapiens) [8] it was -0.285; in the assay with Torsin-1A (Homo sapiens) [9], 0.617; in [10], -0.69. The same compound returned a composite z-score in [12] of 0.698. The z-score in assay [2] was -0.609 (inactive); in assay [3], -0.827 (inactive); in assay [4], 0.24 (inactive); in [5], -0.247 (inactive); in assay [11], -1.44 (inactive); in assay [13], 2.38 (inactive). Further, the z-score was 0.959 (inactive) in assay [14]; -0.43 (inactive) in assay [15]; 1.46 (inactive) in [16]; -1.04 in [17]; -1.19 (inactive) in assay [18]; -2.92 (inactive) in assay [19]. The z-score in [20] was -3.44.
